# From PubChem
# AmpC inh no det: inhibitors of E. coli AmpC beta-lactamase without detergent | hit rate 1.8% among 71,000 | AmpC nitrocefin hydrolysis, absorbance 480 nm, no detergent | Potency, µM (doses to about 28.7 µM), without a hit: top-dose activity change, negative = inhibition | P00811 | AID 585; further: % of control where 0% means no effect
# Target sequence (P00811 whole entry, looked up): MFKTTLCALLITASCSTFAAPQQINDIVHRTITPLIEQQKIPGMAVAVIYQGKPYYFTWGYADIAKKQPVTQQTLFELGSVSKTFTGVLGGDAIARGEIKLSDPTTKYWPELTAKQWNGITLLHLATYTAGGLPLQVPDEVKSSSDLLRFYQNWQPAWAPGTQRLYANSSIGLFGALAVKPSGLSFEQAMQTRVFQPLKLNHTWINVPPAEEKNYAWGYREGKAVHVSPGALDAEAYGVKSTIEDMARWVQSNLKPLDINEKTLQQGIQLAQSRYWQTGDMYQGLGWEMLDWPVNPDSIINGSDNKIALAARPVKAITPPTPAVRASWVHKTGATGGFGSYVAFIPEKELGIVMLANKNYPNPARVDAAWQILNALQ
#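 AmpC, 20 mM phosphate pH 7.0; 15 min cpd preinc, RT; start with nitrocefin (800 uM stock); A480 kinetic read, 20 s intervals, 4 min. No-enzyme wells = negative control.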
# Anthrax LT inh: anthrax lethal toxin internalization inhibition | Cells, anthrax lethal toxin internalization, FRET ratio (460/530) | hit rate 0.67% among 70,000 | Potency, µM (top dose mostly 40 µM), inactives show top-dose activity change, negative = inhibition, usual class: inhibitors; further: on the % scale 0 is the no-effect control and ±100 the full control effect; nearly all actives have a fitted effect of over 50% in size
# Prx2 Sm inh: inhibitors of Schistosoma mansoni peroxiredoxin 2. S. mansoni Prx2 activity coupled to TGR/GSH (TGR is thioredoxin glutathione reductase), NADPH fluorescence loss, qHTS. AID 448. hit rate 0.07% among 65,000. Potency, µM
#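 qHTS, coupled TGR/Prx2 format; 15 min compound preincubation at RT; reaction started with H2O2 (2.5 mM aliquot); kinetic NADPH fluorescence decrease, ex 365/em 450 nm.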
# AmpC det inh: inhibitors of E. coli AmpC beta-lactamase with detergent | P00811 | purified AmpC, nitrocefin hydrolysis with detergent | Potency, µM (doses to about 28.7 µM), for the others: at the highest dose activity change, negative = inhibition | hit rate 0.09% among 71,000 | AID 584; active means well fitted curve in the direction sought with a large enough effect; inconclusive means small, poorly fitted or top-dose-only effect; further: on the % scale 0 is the no-effect control and ±100 the full control effect
#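 E. coli AmpC (5.3 nM) in 20 mM phosphate pH 7.0 with 0.01% Triton X-100, preincubated 15 min RT with compound; nitrocefin (2 uL of 800 uM stock) hydrolysis followed by 480 nm absorbance every 20 s over 4 min.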
# The depositor's hits bear a star; u = inconclusive; x = not tested or not shown; ! = not confirmed by another sample; [ ] = another dose, or the depositor's remark. Only some compounds are listed: those with a hit (about 2.4% of all), similar ones and a draw of the others. Unless noted, the call rests on the fitted dose curve. Potency means the concentration at half of the fitted maximal effect.
SMILES,AmpC inh no det,Anthrax LT inh,Prx2 Sm inh,AmpC det inh
CCCC1C(c2ccco2)NC(c2ccco2)CC1(C)O (configuration not stated),-10%,10µM*,>57,-3%
CCCS(=O)(=O)N1CCCC(C(=O)NCCCN2CCN(c3ccccc3F)CC2)C1 (configuration not stated),45%,-1%,>57,-4%
Cc1cc(N2CCN(C)CC2)nc2ccc(NC(=O)c3ccc4c(c3)OCO4)cc12,84%,u,>57,-2%
COc1cccc(-c2csc(N3CCN(C(=O)C4CCCCC4)CC3)n2)c1,42%,10µM*,>57,8%
O=c1cc(-c2cccc(O)c2)oc2c(O)c(O)ccc12,u,u,>57,-8%
COc1ccccc1NC(=O)NCCCN1CCN(c2cccc(Cl)c2)CC1,4µM*[single pt active],u,>57,12%
CCOC(=O)C1CCN(C(=O)CN(c2ccc(OC)cc2)S(=O)(=O)c2c(C)noc2C)CC1,102%,2%,>57,5%
CN1CCCC[C@@H]1CCN1c2ccccc2Sc2ccc(S(C)=O)cc21 (some centres not stated),-2%[5.75 µM],-1%[8 µM],>57,-2%[5.75 µM]
O=C(O)c1cc(=O)c2ccc(Cl)cc2[nH]1,-2%,u,>57,0%
Cc1noc(C)c1S(=O)(=O)N(CC(=O)N1CCc2ccccc21)c1ccc(C(C)C)cc1,4µM*[single pt active],-10%,>57,14%
COc1ccc(CC(=O)Nc2cccc(-c3nnc(-c4ccc(C)cc4)o3)c2)cc1OC,76%,3.2µM*,>57,-4%
CC(C)NC[C@H]1CCc2cc(CO)c([N+](=O)[O-])cc2N1,-4%[12.8 µM],4%[3.58 µM],>57,-1%[12.8 µM]
CC(=O)Nc1ccc(C(=O)CCl)cc1,-9%,13µM*,x,9%
Cn1nc(-c2ccc(Cl)cc2)c2cc(C(=O)N3CCN(c4ccccn4)CC3)sc21,4µM*[single pt active],u,>57,7%
Cc1nc2ccccc2c2oc(C(=O)N3CCN(C(=O)c4ccco4)CC3)cc12,104%,8%,>57,3%
CCN(CC)c1ccc(NC(=O)C2CCCN(S(=O)(=O)c3cccnc3)C2)c(C)c1 (configuration not stated),4µM*[single pt active],-13%,>57,16%
CCN(CC)CCCN1C(=O)C(O)=C(C(C)=O)C1c1ccc(OC)cc1OC (configuration not stated),4µM*[single pt active],-3%,>57,12%
CCc1ncc(C(O)c2cccc(OC)c2OC)n1C (configuration not stated),-13%,1%,>57,-6%
CC(=O)c1ccc(OCC(O)CN2CCC(C)CC2)cc1 (configuration not stated),4µM*[single pt active],-8%,>57,12%
O=C(OCC1CO1)C1CCCCC1C(=O)OCC1CO1 (configuration not stated),82%,u,x,8%
CN(Cc1ccccc1)c1oc(-c2ccco2)nc1C#N,6%,10µM*,>57,-1%
CCOc1ccc(C2CC(c3ccc(F)cc3)n3ncnc3N2)cc1 (configuration not stated),4µM*[single pt active],-13%,>57,12%
CC(C)[C@H](NC(=O)OC(C)(C)C)[C@@H](O)CC(=O)OC(C)(C)C,x,-4%[8 µM],x,x
CSc1nc2nc(C)cc(-c3ccccc3)n2n1,12%,5%,>57,-6%
CCCCCCCCCCCCCCCCCC(=O)O[C@H](CC(=O)O)C[N+](C)(C)C,76%,u,>57,-7%
SMILES,AmpC inh no det,Anthrax LT inh,Prx2 Sm inh,AmpC det inh
Cn1c(SCC(=O)NCc2ccc3c(c2)OCO3)nc2scc(-c3cccs3)c2c1=O,16µM*[single pt active],-9%,>57,-4%
O=S(=O)(c1ccccc1)N1CCC2(CC1)CN(C(c1ccccc1)c1ccccc1)C2,20%,u,>57,-4%
CCN1C(=O)c2cccc3cccc1c23,-3%,u,3.9*,-1%
O=C1Nc2ccccc2SC(c2ccccc2)C1O (configuration not stated),13µM*[single pt active],-17%,>57,-6%
c1ccc(CCCN2CCN(CCOC(c3ccccc3)c3ccccc3)CC2)cc1,70%,25µM*,>57,0%
CCOC(=O)N1CCN(c2c(N3CCOCC3)c(=O)c2=O)CC1,4µM*[single pt active],-8%,>57,6%
COc1cc2[nH]c(=O)c(C(=O)NCCCN3CCCCC3)c(O)c2cc1OC,31%,13µM*,>57,9%
Nc1ccn([C@@H]2O[C@H](COC(=O)C34CC5CC(CC(C5)C3)C4)[C@@H](O)[C@@H]2O)c(=O)n1,-1%[5.75 µM],u,>57,-3%[5.75 µM]
CC(C)N(Cc1nc(-c2ccccc2)no1)C(=O)Cc1ccccc1,4µM*[single pt active],-21%,>57,11%
O=C(Nc1cc(Cl)ccc1Cl)c1noc2c1CCCC2,4µM*[single pt active],-16%,>57,11%
COc1ccc(OC)c(NS(=O)(=O)c2ccc(NC(=O)C3COc4ccccc4O3)cc2)c1 (configuration not stated),10µM*,u,x,0%
C=CCn1c2ccccc2c2nnc(SCN3C(=O)c4ccccc4C3=O)nc21,16%,-16%,>57,3%
CC1=C/C(=C(/c2ccc(O)c(C)c2)c2ccccc2C(=O)O)C=CC1=O,-10%[5.75 µM],-15%[8 µM],>57,-5%[5.75 µM]
O=c1cnc2cnc(Nc3ccccc3)nc2n1CCc1ccccc1,23%,-13%,>57,2%
CCCCN(C)CCCNC(=O)CC1Oc2ccccc2NC1=O (configuration not stated),4µM*[single pt active],1%,>57,13%
CCOC(=O)c1c(C)n(CCOC)c2ccc(O)cc12,-10%,-1%,>57,-2%
CCn1c(=O)c2cc(C(=O)N3CCOCC3)sc2c2ccccc21,4µM*[single pt active],-16%,>57,14%
COc1ccc(-c2noc(C3CCCN(C(=O)CCc4ccccc4)C3)n2)cc1 (configuration not stated),77%,0%,>57,1%
CCCc1c(-c2ccc(O)cc2)nn(-c2ccc(O)cc2)c1-c1ccc(O)cc1,7.9µM*!,u,>57,-7%
O=c1oc2ccccc2n1CCc1ccccc1,-11%,-4%,>57,-2%
O=C(CN(C1CC1)S(=O)(=O)c1ccc(S(=O)(=O)NC2CCCCC2)cc1)Nc1ccccc1,-22%,10µM*,>57,-3%
COc1cc(NC(=O)C2COc3ccccc3O2)c(OC)cc1Cl (configuration not stated),19%,13µM*,>57,-1%
CC(N)=O,12%,x,>57,-2%
CC(C)C(=O)Cc1ccc2ccccc2n1,4%[5.75 µM],-6%[8 µM],>57,-6%[5.75 µM]
Cn1c(C(=O)NCCN2CCOCC2)cc2c(=O)n(C)c3ccccc3c21,106%,-18%,>57,10%
O=c1cc(-c2ccc(O)c(O)c2)oc2cc(O)cc(O)c12,0.5µM*!,u,>26,-1%
CCOC(=O)C1CCCN(c2c(NCCc3ccc(S(N)(=O)=O)cc3)c(=O)c2=O)C1 (configuration not stated),4µM*[single pt active],0%,>57,13%
O=C(Oc1ccccc1)N1CCC2(CC1)CN(c1ccccc1)C2,62%,u,>57,3%
